Results filed as inconclusive are left out. Activity calls are given as the source filed them. Rule for the calls, unless noted: active = hit-call score of the fitted dose curve at least 0.9, where 1 is the maximum; inactive = score below 0.9.
What was measured:
[1] = ACEA_ER_80hr: ACEA Biosciences xCELLigence Real-Time Cell Analysis on Estrogen Receptor Agonism for Proliferation (AID 2282667; active = hit-call score of the fitted dose curve at least 0.9, where 1 is the maximum); conditions: T47D proliferation, impedance (xCELLigence), 80 h
How it was run: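 Cell-growth kinetics were measured by impedance in T47D cells treated continuously with compound (top 100 uM final, 1:4 steps, 8 points). Activity at 80 h was scored as signal gain over the DMSO baseline.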

[2] = ATG_CRE_CIS: Attagene CIS-FACTORIAL HepG2 Assay for human cAMP Responsive Element (CRE) binding protein 3 (AID 2282926); conditions: HepG2 CRE cis-reporter, Attagene multiplexed mRNA; actives raise or lower the signal
How it was run: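 We dosed HepG2 cells bearing multiple cis-promoter reporter units for 24 h and measured reporter mRNA by RT-PCR with capillary electrophoresis detection. Bidirectional concentration-response fitting used DMSO as negative control.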

[3] = target: CCAAT/enhancer-binding protein beta (Homo sapiens) (UniProt P17676); assay: ATG_C_EBP_CIS: Attagene CIS-FACTORIAL HepG2 Assay for human CCAAT/Enhancer Binding Protein (C/EBP) beta (AID 2282927); conditions: HepG2 Attagene cis-factorial transcription factor reporter; actives raise or lower the signal
How it was run: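 Chemical-treated HepG2 cells (24 h) bearing cis-regulated reporter constructs were processed for total RNA, then reverse transcription, PCR amplification, fluorescent primer extension and fragment analysis; gain- and loss-of-signal were fitted against DMSO.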

[4] = ATG_CMV_CIS: Attagene CIS-FACTORIAL HepG2 Assay for human CMV (Internal Marker) (AID 2282928); conditions: HepG2 CMV promoter reporter, transcription factor profiling; actives raise or lower the signal;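 note: endpoint acts as a background internal control marker rather than a target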
How it was run: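 Cell system: HepG2, transiently transfected multiple reporter units under cis promoters. Exposure: 24 h. Detection: RT-PCR, FAM labeling, HpaI digestion, capillary electrophoresis. Analysis: bidirectional, DMSO baseline.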

[5] = ATG_DR4_LXR_CIS: Attagene CIS-FACTORIAL HepG2 Assay for human Liver X Receptor (LXR), DR4 submotif (AID 2282929); conditions: HepG2 Attagene DR4 cis-reporter, mRNA transcription; actives raise or lower the signal
How it was run: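 Measures endogenous transcription factor activity via a DR4-driven reporter transcript in human HepG2 cells. Compounds incubated 24 h; mRNA quantified by RT-PCR and capillary electrophoresis, analysed as gain or loss of signal versus DMSO.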

[6] = target: Aryl hydrocarbon receptor (Homo sapiens) (UniProt P35869); assay: ATG_Ahr_CIS: Attagene CIS-FACTORIAL HepG2 Assay for human Aryl Hydrocarbon Receptor (Ahr) (AID 2282930); conditions: HepG2 AhR cis-factorial reporter transcription; actives raise or lower the signal
How it was run: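 Following 24 h of chemical dosing, transfected HepG2 liver cells with cis-driven reporter units were lysed for RNA; reporter mRNA was quantified via RT-PCR and capillary electrophoresis, and responses fitted bidirectionally from DMSO.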

[7] = ATG_AP_1_CIS: Attagene CIS-FACTORIAL HepG2 Assay for human Activator Protein 1 (AP-1) (AID 2282931); conditions: HepG2 Attagene cis-factorial AP-1 reporter mRNA; actives raise or lower the signal
How it was run: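 Bidirectional concentration-response fitting against DMSO controls. Underlying signal: reporter mRNA from cis-promoter constructs in transiently transfected HepG2, measured after 24 h by RT-PCR and capillary electrophoresis.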

[8] = ATG_AP_2_CIS: Attagene CIS-FACTORIAL HepG2 Assay for human Activator Protein 2 (AP-2) (AID 2282932); conditions: HepG2 AP-2 cis-reporter, Attagene transcription factor profiling; actives raise or lower the signal
How it was run: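 HepG2 cells were transiently transfected with multiple cis-promoter reporter transcription units and dosed for 24 h. Reporter mRNA was measured by RT-PCR with capillary electrophoresis fluorescence; bidirectional fits relative to DMSO baseline.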

[9] = ATG_BRE_CIS: Attagene CIS-FACTORIAL HepG2 Assay for human Bone Morphogenetic Protein (BMP) Response Element (BRE) (AID 2282933); conditions: HepG2 BMP response element reporter, Attagene transcription factor profiling; actives raise or lower the signal
How it was run: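 Transient MRTU transfection of human HepG2 liver cells; 24 h compound treatment; total RNA isolated, reverse-transcribed, PCR-amplified, 6-FAM labelled, HpaI-cut, capillary electrophoresis. DMSO = negative control/baseline, bidirectional fit.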

[10] = target: Retinoic acid receptor alpha (Homo sapiens) (UniProt P10276); assay: ATG_DR5_RAR_CIS: Attagene CIS-FACTORIAL HepG2 Assay for human Retinoic Acid Receptor Alpha (RARE), DR5 submotif (AID 2282934); conditions: HepG2 Attagene cis-factorial RARE DR5 reporter, mRNA; actives raise or lower the signal;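 for AC50: reporter responds to endogenous RAR alpha beta and gamma in HepG2 not RARA alone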
How it was run: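 Transfected HepG2 reporter cells are exposed to chemicals for 24 h. Then RNA is extracted and the DR5 element reporter transcript is measured by RT-PCR and capillary electrophoresis, with bidirectional curve fitting relative to DMSO.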

[11] = target: Transcription factor E2F1 (Homo sapiens) (UniProt Q01094); assay: ATG_E2F_CIS: Attagene CIS-FACTORIAL HepG2 Assay for human E2F Transcription Factor 1 (AID 2282935); conditions: HepG2 Attagene cis-reporter, E2F reporter RNA transcripts; actives raise or lower the signal
How it was run: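 HepG2 cells transiently transfected with multiplexed cis-element reporter units, dosed for 24 h. Reporter mRNA measured by RT-PCR, 6-FAM primer-extension labeling, HpaI digestion and capillary electrophoresis; bidirectional fit versus DMSO baseline.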

[12] = ATG_E_Box_CIS: Attagene CIS-FACTORIAL HepG2 Assay for human Enhancer Box (E-box) (AID 2282936); conditions: HepG2 E-box cis-reporter transcription, actives raise or lower the signal
How it was run: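 HepG2 cells transiently transfected with multiplexed cis-element reporter units sensing endogenous transcription factor activity; 24 h compound exposure. Reporter mRNA measured by RT-PCR, 6-FAM primer extension, HpaI digestion and capillary electrophoresis; bidirectional fit versus DMSO.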

[13] = ATG_M_61_CIS: Attagene CIS-FACTORIAL HepG2 Assay for M61 Transcription Factor (Internal Marker) (AID 2282937); conditions: HepG2 Attagene CIS-FACTORIAL M61 internal marker reporter; actives raise or lower the signal
How it was run: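 Fluorescence from labelled cDNA fragments, separated by capillary electrophoresis, quantifies reporter induction. HepG2 cells bearing transiently transfected cis-promoter MRTUs were incubated with test chemical for 24 h; DMSO defined baseline for gain/loss fitting.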

[14] = ATG_EGR_CIS: Attagene CIS-FACTORIAL HepG2 Assay for human Early Growth Response 1 (EGR1) (AID 2282938); conditions: HepG2 Attagene CIS-FACTORIAL EGR reporter mRNA; actives raise or lower the signal
How it was run: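 Cell-based multiplex transcription assay: HepG2 carrying transfected cis-element reporter units, 24 h chemical treatment. Fluorescence from capillary electrophoresis of RT-PCR products gives mRNA levels; fitting is bidirectional relative to DMSO.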

[15] = ATG_M_19_CIS: Attagene CIS-FACTORIAL HepG2 Assay for M19 Transcription Factor (Internal Marker) (AID 2282939); conditions: HepG2 Attagene CIS-FACTORIAL M19 internal marker reporter; actives raise or lower the signal
How it was run: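 Transfect HepG2 with MRTU reporter library → dose chemical, 24 h → isolate total RNA, reverse-transcribe with oligo(dT) → PCR, 6-FAM label, HpaI cut (2 h, 37 C) → capillary electrophoresis. Bidirectional fit vs DMSO.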

[16] = ATG_ERE_CIS: Attagene CIS-FACTORIAL HepG2 Assay for Estrogen Response Element (ERE) (AID 2282940); conditions: HepG2 ERE cis-reporter, Attagene RNA transcript; actives raise or lower the signal
How it was run: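 Transient MRTU transfection of human HepG2; cis-element promoters; 24 h dosing; total RNA → RT (oligo dT) → PCR → 6-FAM primer extension → HpaI digest → CE fluorescence. Bidirectional fit, DMSO baseline.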

[17] = ATG_Ets_CIS: Attagene CIS-FACTORIAL HepG2 Assay for human Erythroblast Transformation Specific (ETS) (AID 2282941); conditions: HepG2 ETS cis-reporter transcription, actives raise or lower the signal
How it was run: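 After transient cis-reporter transfection, HepG2 cells receive test chemical for 24 h. Reporter mRNA levels, measured by RT-PCR and capillary electrophoresis fluorescence, are analysed bidirectionally relative to the DMSO baseline.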

[18] = target: Hepatocyte nuclear factor 3-beta (Homo sapiens) (UniProt Q9Y261); assay: ATG_FoxA2_CIS: Attagene CIS-FACTORIAL HepG2 Assay for human Forkhead box A2 (FOXA2) (AID 2282942); conditions: HepG2 cis-reporter transcription factor activity, 24 h; actives raise or lower the signal
How it was run: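 In transiently transfected human HepG2 cells, promoter-driven reporter mRNA levels after 24 h chemical exposure are determined via RT-PCR with capillary electrophoresis. DMSO serves as baseline for bidirectional fitting.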

[19] = ATG_FoxO_CIS: Attagene CIS-FACTORIAL HepG2 Assay for human Forkhead box O (FoxO) (AID 2282943); conditions: HepG2 Attagene cis-reporter, FoxO element, mRNA; actives raise or lower the signal
How it was run: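 24 h chemical exposure, HepG2 with transient cis-MRTU transfection. RNA extraction, oligo(dT) RT, reporter-specific PCR, primer-extension labelling, HpaI digestion, CE fragment analysis; bidirectional fit, DMSO baseline.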

[20] = ATG_GATA_CIS: Attagene CIS-FACTORIAL HepG2 Assay for human GATA Binding Protein (AID 2282944); conditions: HepG2 GATA cis-element reporter, Attagene multiplex mRNA; actives raise or lower the signal
How it was run: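 Transient MRTU transfection, HepG2, 24 h compound exposure. Total RNA → oligo(dT) RT → PCR → 6-FAM primer extension → HpaI cut → CE. Bidirectional fit vs DMSO.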

Measured: AC50

Sequence of CCAAT/enhancer-binding protein beta (Homo sapiens) (P17676 whole entry, looked up, the tested form may be a part): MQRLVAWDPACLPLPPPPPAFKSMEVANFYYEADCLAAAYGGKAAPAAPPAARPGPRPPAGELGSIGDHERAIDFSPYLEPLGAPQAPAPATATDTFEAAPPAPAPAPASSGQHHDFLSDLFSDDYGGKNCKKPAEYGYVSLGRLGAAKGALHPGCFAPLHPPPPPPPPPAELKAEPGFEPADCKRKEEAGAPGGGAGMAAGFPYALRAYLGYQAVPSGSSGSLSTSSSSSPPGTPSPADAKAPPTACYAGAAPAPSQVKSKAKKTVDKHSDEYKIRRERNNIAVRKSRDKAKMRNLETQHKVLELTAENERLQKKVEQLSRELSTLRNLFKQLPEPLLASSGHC
Sequence of Hepatocyte nuclear factor 3-beta (Homo sapiens) (Q9Y261 whole entry, looked up): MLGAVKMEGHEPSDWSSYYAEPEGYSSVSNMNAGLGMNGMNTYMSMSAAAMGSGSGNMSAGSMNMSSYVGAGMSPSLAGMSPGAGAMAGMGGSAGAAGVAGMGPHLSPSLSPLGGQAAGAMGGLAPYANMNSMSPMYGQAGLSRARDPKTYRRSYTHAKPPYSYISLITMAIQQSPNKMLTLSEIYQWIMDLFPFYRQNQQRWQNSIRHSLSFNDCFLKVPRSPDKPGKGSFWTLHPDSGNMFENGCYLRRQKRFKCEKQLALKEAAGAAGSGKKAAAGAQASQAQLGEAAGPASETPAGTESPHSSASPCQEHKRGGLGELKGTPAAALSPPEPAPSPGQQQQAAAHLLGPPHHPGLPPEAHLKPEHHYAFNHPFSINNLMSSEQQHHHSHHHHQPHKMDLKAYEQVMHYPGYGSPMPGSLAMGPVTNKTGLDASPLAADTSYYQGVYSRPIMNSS
Sequence of Aryl hydrocarbon receptor (Homo sapiens) (P35869 whole entry, looked up): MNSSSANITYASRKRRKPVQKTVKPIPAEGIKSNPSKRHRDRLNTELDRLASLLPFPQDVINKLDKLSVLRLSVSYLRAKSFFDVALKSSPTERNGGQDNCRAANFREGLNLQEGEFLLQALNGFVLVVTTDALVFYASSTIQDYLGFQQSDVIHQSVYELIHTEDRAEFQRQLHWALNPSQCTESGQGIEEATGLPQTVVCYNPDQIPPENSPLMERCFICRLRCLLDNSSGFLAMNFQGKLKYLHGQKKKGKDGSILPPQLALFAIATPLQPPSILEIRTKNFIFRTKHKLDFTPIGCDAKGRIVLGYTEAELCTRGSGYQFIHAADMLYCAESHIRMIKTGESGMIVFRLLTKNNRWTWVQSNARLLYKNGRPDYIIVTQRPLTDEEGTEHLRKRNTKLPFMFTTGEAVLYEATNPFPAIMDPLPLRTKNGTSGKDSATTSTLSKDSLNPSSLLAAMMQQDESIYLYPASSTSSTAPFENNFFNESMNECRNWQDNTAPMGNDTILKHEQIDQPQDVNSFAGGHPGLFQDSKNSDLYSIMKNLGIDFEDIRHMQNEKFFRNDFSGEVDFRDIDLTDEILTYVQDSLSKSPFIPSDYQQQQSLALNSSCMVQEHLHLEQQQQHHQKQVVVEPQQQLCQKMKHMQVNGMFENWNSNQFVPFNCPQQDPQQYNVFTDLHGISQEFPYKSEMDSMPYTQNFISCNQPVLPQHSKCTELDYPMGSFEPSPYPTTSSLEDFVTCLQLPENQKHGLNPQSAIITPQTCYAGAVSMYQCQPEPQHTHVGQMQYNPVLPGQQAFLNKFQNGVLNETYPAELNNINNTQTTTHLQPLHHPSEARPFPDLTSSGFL
Sequence of Transcription factor E2F1 (Homo sapiens) (Q01094 whole entry, looked up): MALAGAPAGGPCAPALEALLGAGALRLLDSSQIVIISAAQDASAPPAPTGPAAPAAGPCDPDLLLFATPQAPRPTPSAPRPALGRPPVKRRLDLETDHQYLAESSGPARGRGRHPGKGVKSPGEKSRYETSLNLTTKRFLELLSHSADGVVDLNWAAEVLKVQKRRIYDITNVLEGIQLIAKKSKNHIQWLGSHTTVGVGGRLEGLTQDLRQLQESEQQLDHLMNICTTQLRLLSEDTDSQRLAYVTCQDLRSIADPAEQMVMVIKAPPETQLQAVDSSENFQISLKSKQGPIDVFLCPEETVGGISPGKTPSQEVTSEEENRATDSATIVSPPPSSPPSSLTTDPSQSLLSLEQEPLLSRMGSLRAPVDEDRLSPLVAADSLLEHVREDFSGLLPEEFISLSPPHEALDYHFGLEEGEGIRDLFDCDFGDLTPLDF
Sequence of Retinoic acid receptor alpha (Homo sapiens) (P10276 whole entry, looked up): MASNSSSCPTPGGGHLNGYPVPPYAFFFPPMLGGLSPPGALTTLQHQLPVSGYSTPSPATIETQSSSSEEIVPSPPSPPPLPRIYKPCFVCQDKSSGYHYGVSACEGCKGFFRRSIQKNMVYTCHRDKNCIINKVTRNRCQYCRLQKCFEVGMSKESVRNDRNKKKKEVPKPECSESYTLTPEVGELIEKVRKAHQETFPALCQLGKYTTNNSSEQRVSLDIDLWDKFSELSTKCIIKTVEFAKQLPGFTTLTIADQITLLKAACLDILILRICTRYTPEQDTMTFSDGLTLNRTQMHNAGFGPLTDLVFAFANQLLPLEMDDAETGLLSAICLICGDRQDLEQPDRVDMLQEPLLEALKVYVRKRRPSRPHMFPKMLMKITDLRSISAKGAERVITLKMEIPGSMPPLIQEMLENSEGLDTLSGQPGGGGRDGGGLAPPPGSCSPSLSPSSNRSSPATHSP

C=CC(C)(CCC=C(C)C)OC(=O)C=Cc1ccccc1 (configuration not stated)
active: [4] 84.2 µM | [5] 27.1 µM | [7] 100 µM | [16] 17.7 µM
inactive: all other assays above

CCc1cccc(CC)c1
not listed: [17] | [19]
inactive: all other assays above

CCCCCCCCCCCCC
not listed: [17]
inactive: all other assays above

Cc1c[nH]c(=O)[nH]c1=O
inactive: all assays above

O=C(Nc1ccccc1)c1cc(Cl)ccc1O
active: [2] 3.19 µM | [3] 3.35 µM | [6] 3.62 µM | [7] 2.84 µM | [9] 3.15 µM | [10] 4.11 µM | [14] 6.36 µM | [17] 19.8 µM | [19] 100 µM
inactive: all other assays above

COCC(=O)O
inactive: all assays above

C=C1C[C@H]2[C@@H]3C=C(C)C4=CC(=O)CC[C@]4(C)[C@H]3CC[C@]2(C)[C@@]1(OC(C)=O)C(C)=O
active: [1] 0.00363 µM | [5] 99.7 µM | [7] 63 µM | [12] 97.6 µM | [14] 52.3 µM | [19] 93.7 µM | [20] 93.6 µM
inactive: all other assays above

CC(=O)CC(=O)Nc1ccccc1C
inactive: all assays above
